Source: PubChem BioAssay (EPA / NIEHS)
Activity calls are given as the source filed them. The calls were made as follows: active = hit-call score of the fitted dose curve at least 0.9, where 1 is the maximum; inactive = score below 0.9.

Columns and labels:
[1] = read-out: Macrophage colony-stimulating factor (MCSF), CSF1 (gene 1435); assay: BSK_hDFCGF_MCSF: BioMAP Diversity Plus: hDFCGF Assay for Macrophage colony-stimulating factor (MCSF) Biomarker Activity (AID 2283060); details: primary human foreskin fibroblasts; actives raise or lower the signal
Procedure, shortened: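 Human foreskin primary fibroblasts were treated with test chemical for 24 h, and M-CSF was then measured by ELISA. Data were fitted bidirectionally against DMSO as the negative control and activity baseline.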

[2] = BSK_hDFCGF_SRB: Viability Assessment in the BioMAP Diversity Plus: hDFCGF Assay (AID 2283061); details: primary human foreskin fibroblasts;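 also: cells exposed to compound for 24 h before the read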
Procedure, shortened: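 Human foreskin primary fibroblasts were treated with compound and assessed 24 h after dosing. Total protein was measured by sulforhodamine B staining (0.1% SRB after 10% TCA fixation, 560 nm read) as a cytotoxicity marker, with bidirectional fitting against DMSO baseline.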

[3] = read-out: TIMP metallopeptidase inhibitor 1 (TIMP1), TIMP1 (gene 7076); assay: BSK_hDFCGF_TIMP1: BioMAP Diversity Plus: hDFCGF Assay for TIMP metallopeptidase inhibitor 1 (TIMP1) Biomarker Activity (AID 2283062); details: primary human foreskin fibroblasts; actives raise or lower the signal
Procedure, shortened: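 Primary human foreskin fibroblasts in the hDFCGF system were dosed with compound for 24 h, then TIMP-1 was measured by ELISA. Activity was fitted bidirectionally relative to DMSO control; parallel SRB staining assessed cytotoxicity.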

[4] = read-out: Monokine induced gamma interferon (MIG), CXCL9 (gene 4283); assay: BSK_hDFCGF_MIG: BioMAP Diversity Plus: hDFCGF Assay for Monokine induced gamma interferon (MIG) Biomarker Activity (AID 2283063); details: primary human foreskin fibroblasts; actives raise or lower the signal
Procedure, shortened: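 ELISA read-out of MIG from primary human dermal fibroblasts 24 h post-dosing. Gain or loss of signal fitted bidirectionally, DMSO as baseline.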

[5] = read-out: Matrix Metallopeptidase 1 (MMP1), MMP1 (gene 4312); assay: BSK_hDFCGF_MMP1: BioMAP Diversity Plus: hDFCGF Assay for Matrix Metallopeptidase 1 (MMP1) Biomarker Activity (AID 2283064); details: primary human foreskin fibroblasts; actives raise or lower the signal
Procedure, shortened: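 MMP1 levels quantified by ELISA 24 h after dosing human dermal fibroblast cultures, with parallel SRB total-protein staining for overt cytotoxicity. Data fitted in both directions against DMSO baseline.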

[6] = read-out: Vascular cell adhesion molecule 1 (VCAM1), VCAM1 (gene 7412); assay: BSK_hDFCGF_VCAM1: BioMAP Diversity Plus: hDFCGF Assay for Vascular cell adhesion molecule 1 (VCAM1) Biomarker Activity (AID 2283065); details: primary human foreskin fibroblasts; actives raise or lower the signal;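 as to AC50: VCAM-1 protein level quantified by ELISA after 24 h chemical exposure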
Procedure, shortened: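 Primary human foreskin fibroblasts (hDFCGF system) were dosed with chemical and VCAM-1 was measured by ELISA 24 h later. Bidirectional curve fitting used DMSO as negative control and activity baseline.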

[7] = read-out: Plasminogen activator inhibitor-1 (PAI1), SERPINE1 (gene 5054); assay: BSK_hDFCGF_PAI1: BioMAP Diversity Plus: hDFCGF Assay for Plasminogen activator inhibitor-1 (PAI1) Biomarker Activity (AID 2283066); details: primary human foreskin fibroblasts; actives raise or lower the signal
Procedure, shortened: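 ELISA readout of PAI-1 from primary human skin fibroblast cultures, 24 h after compound addition. Gain or loss of signal was fitted bidirectionally against DMSO baseline.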

[8] = read-out: Intercellular Adhesion Molecule 1 (ICAM1), ICAM1 (gene 3383); assay: BSK_KF3CT_ICAM1: BioMAP Diversity Plus: KF3CT Assay for Intercellular Adhesion Molecule 1 (ICAM1) Biomarker Activity (AID 2283067); details: primary human keratinocytes with fibroblasts; actives raise or lower the signal
Procedure, shortened: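 Human keratinocyte plus foreskin fibroblast primary co-culture was exposed to chemical for 24 h. ICAM-1 was then quantified by ELISA, and the data were fit bidirectionally against DMSO as the negative control and baseline.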

[9] = read-out: Interferon-gamma inducible Protein 10 (IP10), CXCL10 (gene 3627); assay: BSK_KF3CT_IP10: BioMAP Diversity Plus: KF3CT Assay for Interferon-gamma inducible Protein 10 (IP10) Biomarker Activity (AID 2283068); details: primary human keratinocytes with fibroblasts; actives raise or lower the signal
Procedure, shortened: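 KF3CT co-culture (keratinocytes + foreskin fibroblasts), 24 h compound, IP-10 by ELISA; bidirectional fit vs DMSO baseline.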

[10] = BSK_KF3CT_SRB: Viability Assessment in the BioMAP Diversity Plus: KF3CT Assay (AID 2283069); details: primary human keratinocytes with fibroblasts
Procedure, shortened: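 Cytotoxicity was gauged by SRB staining (0.1% SRB, 10% TCA fixation, 560 nm) of parallel cultures at 24 h. The cells were primary human skin keratinocytes co-cultured with fibroblasts, and activity was fitted in both directions against DMSO.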

Measured: AC50

N#CC(CCc1ccc(Cl)cc1)(Cn1cncn1)c1ccccc1 (stereo not given)
inactive: all assays above

CC1=C(C(=O)Nc2ccccc2)SCCO1
inactive: all assays above

Fc1ccc(Oc2ccnc3cc(Cl)cc(Cl)c23)cc1
active: [1] 16.4 µM | [2] 15.3 µM | [4] 26.6 µM | [5] 35.3 µM | [6] 13.2 µM | [7] 18 µM | [9] 17.9 µM
inactive: [3] | [8] | [10]

Cc1ccc(-c2c(Cl)nc(C#N)n2S(=O)(=O)N(C)C)cc1
active: [1] 14.3 µM | [2] 14.5 µM | [3] 18.3 µM | [6] 4.39 µM | [10] 11.3 µM
inactive: all other assays above

CC1COC(Cn2cncn2)(c2ccc(Oc3ccc(Cl)cc3)cc2Cl)O1 (stereo not given)
active: [1] 32.2 µM | [2] 32.5 µM | [3] 30.4 µM | [4] 31.1 µM | [5] 33.8 µM | [6] 30.8 µM | [7] 32.1 µM | [8] 38.2 µM | [9] 34.7 µM | [10] 33.7 µM

C=CCC1=C(C)[C@@H](OC(=O)[C@@H]2[C@@H](C=C(C)C)C2(C)C)CC1=O
inactive: [8] | [9]
active: [1] 32.2 µM | [2] 34.9 µM | [3] 32.1 µM | [4] 31.6 µM | [5] 31 µM | [6] 29.6 µM | [7] 36.6 µM | [10] 20 µM

Cc1cc(Cl)ccc1OCC(=O)O
inactive: all assays above

O=C(O)COc1nc(Cl)c(Cl)cc1Cl
inactive: all assays above

COC(=O)N(OC)c1ccccc1COc1ccn(-c2ccc(Cl)cc2)n1
active: [1] 20 µM | [2] 13.4 µM | [5] 4.62 µM | [7] 2.46 µM | [9] 6.72 µM
inactive: [3] | [4] | [6] | [8] | [10]

OC(c1ccc(Cl)cc1)(c1cncnc1)c1ccccc1Cl (stereo not given)
active: [5] 11.5 µM | [7] 16.6 µM
inactive: all other assays above
